Laboratory results taken from PubChem BioAssay (NCI).
Compounds without any hit were thinned out: in the full panel of roughly 79,000, 15% have a hit. Active and inactive are the calls of the source. No stated cut-off is given here; in the data, active means growth inhibition above about 70%; inactive means the rest.

Columns and labels:
[1] = NCI Yeast Anticancer Drug Screen. Data for the rad50 strain (AID 155);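 further: 0% = growth of vehicle-only cultures of the same strain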; settings: S. cerevisiae rad50 strain growth inhibition, hits give high values
Outline: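 A DNA repair-deficient yeast mutant serves as the test organism; compound-induced growth inhibition is calculated against vehicle-treated cells.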

[2] = NCI Yeast Anticancer Drug Screen. Data for the mec2-1 strain (AID 157); settings: S. cerevisiae mec2-1 strain, hits give high values
Outline: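 Readout is yeast growth inhibition, normalised to vehicle-treated controls, in the mec2-1 strain exposed to compound.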

[3] = NCI Yeast Anticancer Drug Screen. Data for the sgs1 mgt1 strain (AID 161);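 further: 0% = growth of cultures given vehicle only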; settings: S. cerevisiae sgs1 mgt1 strain, hits give high values
Outline: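 This yeast growth screen uses a strain with defined DNA-repair lesions; compound-treated growth is compared with vehicle-treated growth.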

[4] = NCI Yeast Anticancer Drug Screen. Data for the cln2 rad14 strain (AID 165);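 further: 0% = growth equal to vehicle treated cultures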; settings: S. cerevisiae cln2 rad14 strain, hits give high values
Outline: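 Relative to vehicle controls, growth inhibition of compound-treated cln2 rad14 yeast was recorded.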

[5] = NCI Yeast Anticancer Drug Screen. Data for the bub3 strain (AID 167); settings: S. cerevisiae bub3 mutant strain, hits give high values
Outline: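 Inhibition values come from growth of compound-treated mutant yeast normalised to vehicle-treated controls.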

[6] = NCI Yeast Anticancer Drug Screen. Data for the mlh1 rad18 strain (AID 175); settings: S. cerevisiae mlh1 rad18 strain growth inhibition, hits give high values
Outline: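 Test agents were incubated with a yeast strain of defined genotype (DNA damage repair defect). Inhibition of growth was derived by comparison with vehicle-exposed cultures.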

[7] = at 5.0 µM (retest, dose inferred, filed as 0.5)
[8] = at 50.0 µM (retest, dose inferred, filed as 5.0)

Measured: growth inhibition

COc1cc([C@H]2c3c(cc(OC)c(OC)c3OC)CC3COC(=O)[C@@H]32)cc2c1OCO2 (some centres undefined)
active: [1]; at 50.0 µM 95.5% | [2]; at 50.0 µM 98.8% | [4]; at 50.0 µM 98.5% | [5]; at 50.0 µM 99.3% | [6]; at 50.0 µM 97.5%
inactive: [1]; [7] 4% | [1]; [8] 37% | [2]; [7] 2% | [2]; [8] 25% | [3]; [7] 9% | [3]; [8] 38% | [3]; at 50.0 µM 52.2% | [4]; [7] 1% | [4]; [8] 4% | [5]; [7] -2% | [5]; [8] 53% | [6]; [7] -2% | [6]; [8] 9%

NCc1ccc(O)c(O)c1O
inactive: [1]; [7] -2% | [1]; at 50.0 µM 14.9% | [2]; [7] 8% | [2]; at 50.0 µM 14.4% | [3]; [7] 8% | [3]; [8] 61% | [3]; at 50.0 µM 38.2% | [4]; [7] -16% | [4]; [8] 52% | [4]; at 50.0 µM -2.75% | [5]; [7] -2% | [6]; [7] -22% | [6]; at 50.0 µM 16.3%
active: [1]; [8] 78% | [2]; [8] 80% | [5]; [8] 82% | [5]; at 50.0 µM 81.4% | [6]; [8] 83%

C1CCC2CC3(CCNCC3)CCC2C1 (centres undefined)
active: [1]; at 50.0 µM 75.2% | [3]; [8] 79% | [3]; at 50.0 µM 88.4% | [4]; [8] 82% | [4]; at 50.0 µM 83.7% | [5]; at 50.0 µM 86.8% | [6]; [8] 73% | [6]; at 50.0 µM 92%
inactive: [1]; [7] 14% | [1]; [8] 55% | [2]; [7] 9% | [2]; [8] 55% | [2]; at 50.0 µM 55.4% | [3]; [7] 16% | [4]; [7] 12% | [5]; [7] 11% | [5]; [8] 66% | [6]; [7] 9%

N#CC(CCCCl)(c1ccccc1)c1ccccc1
active: [1]; at 50.0 µM 86.8% | [2]; at 50.0 µM 84% | [3]; at 50.0 µM 88.5% | [6]; at 50.0 µM 92.2%
inactive: [1]; [7] 2% | [1]; [8] 33% | [2]; [7] 3% | [2]; [8] 32% | [3]; [7] 4% | [3]; [8] 51% | [4]; [7] 0% | [4]; [8] -3% | [4]; at 50.0 µM 41.8% | [5]; [7] -1% | [5]; [8] 22% | [5]; at 50.0 µM 67% | [6]; [7] 15% | [6]; [8] 69%

COc1ccc2c(c1)nc1cc(Cl)ccc1[n+]2C
active: [1]; [8] 97% | [1]; at 50.0 µM 82.2% | [2]; [8] 95% | [3]; [8] 97% | [3]; at 50.0 µM 74.1% | [4]; [8] 97% | [5]; [8] 93% | [5]; at 50.0 µM 86.3% | [6]; [8] 97% | [6]; at 50.0 µM 85.3%
inactive: [1]; [7] 8% | [2]; [7] 2% | [2]; at 50.0 µM 52.5% | [3]; [7] -5% | [4]; [7] 0% | [4]; at 50.0 µM 64.4% | [5]; [7] 9% | [6]; [7] 5%

O=C1OCC2=C1C(c1ccc(Cl)cc1)c1cc3c(cc1O2)OCO3 (centres undefined)
inactive: [1]; [7] 8% | [1]; [8] 10% | [1]; at 50.0 µM -23.4% | [2]; [7] 9% | [2]; [8] 8% | [2]; at 50.0 µM -20.4% | [3]; [7] 4% | [3]; [8] 16% | [3]; at 50.0 µM -5.5% | [4]; [7] 2% | [4]; [8] 18% | [4]; at 50.0 µM 19.4% | [5]; [7] 17% | [5]; [8] 21% | [5]; at 50.0 µM 6.15% | [6]; [7] 17% | [6]; [8] 7% | [6]; at 50.0 µM -15.8%

CCCN(CCC)CC(O)c1ccc2ccc3ccc(Cl)cc3c2c1 (centres undefined)
active: [1]; [8] 98% | [1]; at 50.0 µM 99.8% | [2]; [8] 98% | [2]; at 50.0 µM 99.8% | [3]; [8] 99% | [3]; at 50.0 µM 99.8% | [4]; [8] 98% | [4]; at 50.0 µM 99.6% | [5]; [8] 98% | [5]; at 50.0 µM 99.5% | [6]; [8] 99% | [6]; at 50.0 µM 99.8%
inactive: [1]; [7] 20% | [2]; [7] 18% | [3]; [7] 39% | [4]; [7] 29% | [5]; [7] 38% | [6]; [7] 27%

CCCCOC(=O)c1ccc(S(=O)(=O)c2ccc(C(=O)OCCCC)cc2)cc1
inactive: [1]; [7] 3% | [1]; [8] -6% | [1]; at 50.0 µM 1.7% | [2]; [7] 3% | [2]; [8] -3% | [2]; at 50.0 µM 28.4% | [3]; [7] 5% | [3]; [8] -18% | [3]; at 50.0 µM 10% | [4]; [7] 5% | [4]; [8] -11% | [4]; at 50.0 µM -13.1% | [5]; [7] 4% | [5]; [8] -1% | [6]; [7] 2% | [6]; [8] -3% | [6]; at 50.0 µM 11.1%
active: [5]; at 50.0 µM 77.7%

COC(=O)CCC(=O)N1C/C(=C\c2ccccc2)C(=O)/C(=C/c2ccccc2)C1
inactive: [1]; [7] 5% | [1]; [8] 41% | [2]; [7] 23% | [2]; [8] 42% | [3]; [7] 5% | [3]; [8] 56% | [4]; [7] 9% | [4]; [8] 19% | [4]; at 50.0 µM 16.5% | [5]; [7] 2% | [5]; [8] 22% | [6]; [7] 7% | [6]; [8] 38%
active: [1]; at 50.0 µM 88.6% | [2]; at 50.0 µM 95.3% | [3]; at 50.0 µM 92.5% | [5]; at 50.0 µM 92.5% | [6]; at 50.0 µM 95%

CCOC(=O)c1ccc(N(CCC(O)CN=[N+]=[N-])S(=O)(=O)c2ccc(C)cc2)cc1 (centres undefined)
inactive: [1]; [7] 9% | [1]; [8] 66% | [1]; at 50.0 µM 57% | [2]; [7] 11% | [2]; [8] 23% | [2]; at 50.0 µM 19.4% | [3]; [7] 18% | [3]; [8] 63% | [3]; at 50.0 µM 53.4% | [4]; [7] 0% | [4]; [8] 3% | [4]; at 50.0 µM 40.6% | [5]; [7] -4% | [5]; [8] 49% | [5]; at 50.0 µM 5.9% | [6]; [7] 29% | [6]; at 50.0 µM 55.1%
active: [6]; [8] 84%

CN(C)C(=S)N/N=C/c1ccccn1
active: [1]; [7] 94% | [1]; [8] 98% | [1]; at 50.0 µM 98.7% | [2]; [7] 95% | [2]; [8] 98% | [2]; at 50.0 µM 98.9% | [3]; [7] 95% | [3]; [8] 99% | [3]; at 50.0 µM 98.4% | [4]; [7] 95% | [4]; [8] 99% | [4]; at 50.0 µM 98.3% | [5]; [7] 95% | [5]; [8] 97% | [5]; at 50.0 µM 99% | [6]; [7] 95% | [6]; [8] 98% | [6]; at 50.0 µM 98.8%

O=C(c1ccccc1)C1(C(=O)c2ccccc2)/C(=N\O)C2CCC1C2 (centres undefined)
active: [1]; [8] 93% | [2]; [8] 96% | [3]; [8] 95% | [4]; [8] 94% | [5]; [8] 95% | [6]; [8] 93%
inactive: [1]; [7] 7% | [1]; at 50.0 µM 6.05% | [2]; [7] 1% | [2]; at 50.0 µM 12.7% | [3]; [7] -2% | [3]; at 50.0 µM 9.75% | [4]; [7] -2% | [4]; at 50.0 µM 1.9% | [5]; [7] 0% | [5]; at 50.0 µM 53.1% | [6]; [7] 12% | [6]; at 50.0 µM 13.7%

O=C1C(C(O)(C(F)(F)Cl)C(F)(F)Cl)CCC1C(O)(C(F)(F)Cl)C(F)(F)Cl (centres undefined)
active: [1]; [7] 92% | [1]; [8] 99% | [1]; at 50.0 µM 99.8% | [2]; [7] 95% | [2]; [8] 100% | [2]; at 50.0 µM 99.5% | [3]; [7] 95% | [3]; [8] 99% | [3]; at 50.0 µM 99.8% | [4]; [7] 94% | [4]; [8] 99% | [4]; at 50.0 µM 99.4% | [5]; [7] 78% | [5]; [8] 99% | [5]; at 50.0 µM 98.1% | [6]; [7] 95% | [6]; [8] 99% | [6]; at 50.0 µM 99.5%
